This is an account of results in PubChem BioAssay (Tox21).

Unmarked numbers belong to inactive results. Inconclusive results are not listed. Active and inactive are the calls of the source. Unless noted, the call rests on the fitted dose curve; in most records, active means well fitted curve in the direction sought with a large enough effect in the repeat runs; inconclusive means weak or mixed curves; inactive means no such curve, though single readings can be large; an effect the other way counts as inactive or inconclusive.

Assay [1] is described as follows: qHTS assay to identify small molecule agonists of the hypoxia (HIF-1) signaling pathway - cell viability counter screen (AID 1224844; calls by dose curve; further: nearly all actives have a fitted effect of over 50% in size). The method, boiled down:
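In this counter screen, HRE-bla ME-180 cell viability after 17 hrs of compound exposure at 37C was read by CellTiter-Glo luminescence, multiplexed with the beta-lactamase reporter measurement.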

A short description of assay [2]: qHTS assay to identify small molecule agonists of H2AX (AID 1224845; active means well fitted activation curve with a large enough effect in the signal ratio in the repeat runs, not every such curve was filed as active; the % refers to the signal ratio). The method, boiled down:
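Wild-type CHO-K1 cells, plated overnight, exposed 3hr at 37C to 15 concentrations (0.76% DMSO final). Lysed, then HTRF anti-pH2AX (S139) cryptate and anti-H2AX-d2 antibodies, 24 hr room temperature; 665/620 nm emission read.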

Assay [3] in a line: qHTS assay to identify small molecule agonists of the hypoxia (HIF-1) signaling pathway (AID 1224846; active means well fitted activation curve with a large enough effect in the signal ratio in the repeat runs, not every such curve was filed as active; the % refers to the signal ratio). The method, boiled down:
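ME-180 HRE-bla reporter cells; compounds in DMSO, 17 h at 37C; read-out beta-lactamase via CCF4-AM FRET.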

A short description of assay [4]: qHTS assay to identify small molecule agonists of H2AX - cell viability counter screen (AID 1224847; calls by dose curve; further: top concentration of the series differs between compounds; nearly all actives have a fitted effect of over 30% in size). A digest of the protocol:
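Counter-screen for viability: CellTiter-Glo ATP luminescence read after 3 h compound treatment (15-point titration, 0.76% DMSO final) of CHO-K1 cells at 37C, with 30 min room-temperature reagent incubation.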

A short description of assay [5]: qHTS assay to identify small molecule agonists of the estrogen related receptor (ERR) signaling pathway from Tox21 library (AID 1224849; calls by dose curve; further: nearly all actives have a fitted effect of over 15% in size). The following applies: ERR reporter cell line, ONE-Glo luciferase, 18 h; at 92.4 µM (top of the series) unless noted. A digest of the protocol: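 Luciferase activity in ERR pathway reporter cells served as the agonist readout; exposure lasted 18 h at 37 C, with ONE-Glo detection after 30 min at room temperature.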

A short description of assay [6]: qHTS RealTime-Glo MT Cell Viability Assay in HEK293 cells - 32 hour (AID 1224868). Further: nearly all actives have a fitted effect of over 50% in size. Further: potency means the concentration at half of the fitted maximal effect. The method, boiled down: (§1)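 HEK293 cells seeded with NanoLuc/prosubstrate reagent, rested 5 h at 37 C, then dosed and kept at 37 C up to 40 h. Nonlytic real-time luminescence from viable cells read at 0, 8, 16, 24, 32 and 40 h.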
A short description of assay [7]: A CellTox Green Cytotoxicity Assay to monitor cytotoxicity in HEK293 cells - 0 hour (AID 1224869). Further: nearly all actives have a fitted effect of over 50% in size. The method, boiled down:
(§2)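 Real-time, in one plate: 600 HEK293 cells/well with dead-cell DNA dye, pinned compound after 5 h, 37 C incubation over 40 h; viable cells give no appreciable fluorescence.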

Assay [8] can be described thus: qHTS RealTime-Glo MT Cell Viability Assay in HepG2 cells - 40 hour (AID 1224870). Further: nearly all actives have a fitted effect of over 50% in size. The method, boiled down: (§3)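 HepG2 cells (600/well) mixed with RealTime-Glo MT reagent, settled 5 h at 37 C/5% CO2 before compound addition. Nonlytic NanoLuc luminescence from viable-cell prosubstrate reduction read repeatedly during 40 h treatment at 37 C.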
Assay [9] is described as follows: A CellTox Green Cytotoxicity Assay to monitor cytotoxicity in HEK293 cells - 40 hour (AID 1224871). Further: nearly all actives have a fitted effect of over 45% in size. The method, boiled down:
as §2

A short description of assay [10]: qHTS RealTime-Glo MT Cell Viability Assay in HEK293 cells - 16 hour (AID 1224872). Further: nearly all actives have a fitted effect of over 50% in size. Further: potency means the concentration at half of the fitted maximal effect. The method, boiled down:
as §1

A short description of assay [11]: qHTS RealTime-Glo MT Cell Viability Assay in HepG2 cells - 8 hour (AID 1224873). Further: nearly all actives have a fitted effect of over 55% in size. The method, boiled down: as §3
Assay [12] is described as follows: qHTS RealTime-Glo MT Cell Viability Assay in HEK293 cells - 40 hour (AID 1224874). Further: nearly all actives have a fitted effect of over 50% in size. Further: potency means the concentration at half of the fitted maximal effect. Particulars: RealTime-Glo luminescence; max response: stronger effect = lower value. A digest of the protocol: (§4)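 Kinetic, non-lysing viability readout. Seed HEK293 (600/well) with reagent, incubate 5 h at 37 C/5% CO2, pin 23 nL compound in DMSO, incubate at 37 C, read luminescence at 0, 8, 16, 24, 32, 40 h.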

The nature of assay [13]: A CellTox Green Cytotoxicity Assay to monitor cytotoxicity in HEK293 cells - 24 hour (AID 1224875). Further: nearly all actives have a fitted effect of over 45% in size. A digest of the protocol:
as §2

The nature of assay [14]: A CellTox Green Cytotoxicity Assay to monitor cytotoxicity in HepG2 cells - 16 hour (AID 1224876). Further: nearly all actives have a fitted effect of over 45% in size. A digest of the protocol: (§5)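 Cytotoxicity was tracked as dead-cell DNA fluorescence in HepG2 cells treated with test compounds at 37 C; each time-point value comes from one kinetic series spanning 0, 8, 16, 24, 32 and 40 h.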
Assay [15] can be described thus: qHTS RealTime-Glo MT Cell Viability Assay in HepG2 cells - 32 hour (AID 1224877). Further: nearly all actives have a fitted effect of over 55% in size. The method, boiled down:
(§6)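 HepG2 cells (600/well) were dispensed with RealTime-Glo reagents, incubated 5 h at 37 °C, then treated with compounds in DMSO for up to 40 h. Nonlytic NanoLuc luminescence reflecting viable cells was read at each stated time point.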

The nature of assay [16]: A CellTox Green Cytotoxicity Assay to monitor cytotoxicity in HepG2 cells - 24 hour (AID 1224878). Further: nearly all actives have a fitted effect of over 45% in size. The method, boiled down: as §5
Assay [17] in a line: A CellTox Green Cytotoxicity Assay to monitor cytotoxicity in HepG2 cells - 40 hour (AID 1224879). Further: nearly all actives have a fitted effect of over 40% in size. A digest of the protocol:
as §5

Assay [18] in a line: qHTS RealTime-Glo MT Cell Viability Assay in HEK293 cells - 0 hour (AID 1224880). A digest of the protocol: as §4
A short description of assay [19]: qHTS RealTime-Glo MT Cell Viability Assay in HepG2 cells - 24 hour (AID 1224867). Further: nearly all actives have a fitted effect of over 50% in size. A digest of the protocol:
as §6

Assay [20] in a line: qHTS assay to identify small molecule antagonists of the estrogen related receptor (ERR) signaling pathway from Tox21 library (AID 1224848). Further: nearly all actives have a fitted effect of over 50% in size. Further: potency means the concentration at half of the fitted maximal effect. A digest of the protocol:
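Compounds dissolved in DMSO are pin-transferred onto ERR reporter cells (2,000 per well) that have settled for 6 h at 37 C. Plates then incubate 18 h at 37 C before ONE-Glo luciferase reagent and a luminescence read 30 min later.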
On the % scale 0 is the no-effect control and ±100 the full control effect.

`O=Cc1ccccc1`: the Potency entry in assay [1], in [2], in assay [3], in assay [4], in [6] and in assay [7] was “inactive” throughout. In addition, the Potency result in assay [8], in [9], in assay [10], in assay [11], in [13] and in [14] was “inactive” each time. Further, the Potency result in assay [15], in assay [16], in assay [17] and in assay [18] was “inactive” in each case. The activity change, positive = activation in assay [5] was 7.55%. Moreover, the max response in assay [12] is 19.9%.

Take `CCn1cc[n+](C)c1` (tested in a mixture with another compound): the Potency entry in [1], in assay [2], in [3], in assay [4], in assay [19] and in [6] was “inactive” in each case. Further, the Potency result in assay [7], in [8], in [9], in [10], in assay [11] and in assay [13] was “inactive” in each case. The Potency result in [14], in assay [16], in [17] and in assay [18] was “inactive” each time. For the same molecule, the max response in [12] was -0.353%.

`C[C@H]1[C@H](c2ccc(Cl)cc2)SC(=O)N1C(=O)NC1CCCCC1`: the Potency entry in assay [1], in assay [2], in [3], in assay [4], in assay [19] and in assay [7] was “inactive” throughout. Besides, the Potency result in assay [8], in [9], in assay [13], in assay [14], in [17] and in assay [18] was “inactive” throughout. In addition, the Potency in assay [20] was 30.6 µM (active); in assay [6], 49 µM (active); in assay [10], 38.9 µM (active); in assay [12] it was 43.6 µM (active). Also, in assay [5], the activity change, positive = activation was -41.4%.

On to `CCN(CC)C(=O)N[C@@H]1C=C2c3cccc4[nH]cc(c34)C[C@@H]2N(C)C1`, for which the Potency result in assay [1], in assay [2], in assay [3], in assay [4], in assay [19] and in assay [6] was “inactive” each time. In addition, the Potency entry in [7], in assay [8], in assay [9], in assay [10], in [11] and in [13] was “inactive” throughout. Also, the Potency entry in assay [14], in assay [15], in assay [17] and in [18] was “inactive” each time. The max response in [12] was -0.723%.

As for `Cc1nn(-c2cc(NS(C)(=O)=O)c(Cl)cc2Cl)c(=O)n1C(F)F`, the Potency result in assay [1], in assay [2], in assay [3], in assay [4], in assay [20] and in assay [19] was “inactive” each time. The Potency result in assay [6], in assay [8], in assay [9], in assay [10], in assay [11] and in assay [13] was “inactive” each time. The Potency entry in assay [14], in assay [15], in assay [17] and in assay [18] was “inactive” in each case. In [5], the activity change, positive = activation was -8.62%. Also, the max response in assay [12] was 1.81%.

As for `ClSC(Cl)(Cl)Cl`, the Potency result in [1], in assay [2], in assay [3], in [4], in [19] and in assay [6] was “inactive” in each case. In addition, the Potency result in [8], in assay [9], in assay [10], in assay [11], in assay [14] and in [15] was “inactive” in each case. In addition, the Potency result in [16], in assay [17] and in [18] was “inactive” throughout. For the same molecule, the activity change, positive = activation in assay [5] is 1.32%. Moreover, in assay [12], the max response was 0.633%.

For `CCNS(=O)(=O)C(F)(F)C(F)(F)C(F)(F)C(F)(F)C(F)(F)C(F)(F)C(F)(F)C(F)(F)F`, the Potency result in [1], in assay [2], in assay [3], in [4], in [19] and in [6] was “inactive” each time. The Potency entry in assay [7], in assay [8], in [9], in assay [10], in assay [11] and in assay [13] was “inactive” throughout. Besides, the Potency entry in assay [14], in assay [15], in assay [16], in assay [17] and in [18] was “inactive” throughout. For the same molecule, the activity change, positive = activation in assay [5] is -10.2%. Also, the max response in assay [12] was 23.4%.
